The supplement of paper PMC13380429

Test system: Vero E6 infected with SARS-CoV-2
Test: inhibition of SARS-CoV-2 cytopathic effect; higher = more antiviral protection, active = above 15
Details: 48 h

Measured: inhibition of SARS-CoV-2 cytopathic effect

CN(C)CCCSc1ccccc1NC(=O)/C=C/c1ccccc1 [cinanserin]
inactive: 1 nM 1.46% | 8.33 nM 0.94% | 100 nM -0.47% | 833.33 nM -4.69% | 10000 nM -4.38%

C=C(c1ccccc1OCc1cccc(Cl)c1)n1ccnc1 [croconazole]
inactive: 1 nM -1.55% | 8.33 nM -2.51% | 100 nM 0.21% | 833.33 nM 2.28% | 10000 nM -1.36%

NC(=O)c1ccc2[nH]ccc2c1
inactive: 1 nM -2.02% | 8.33 nM 0.22% | 100 nM 0.99% | 833.33 nM 0.03% | 10000 nM 3.72%

Cc1noc(-c2ccc(-c3ccc(CC(=O)O)cc3)cc2)c1NC(=O)O[C@H](C)c1ccccc1
inactive: 1 nM 0.92% | 8.33 nM 0.35% | 100 nM -2.41% | 833.33 nM -3.36% | 10000 nM -4.34%

C[C@]1(COc2ccc(N3CCC(Oc4ccc(OC(F)(F)F)cc4)CC3)cc2)Cn2cc([N+](=O)[O-])nc2O1 [delamanid]
inactive: 1 nM -0.82% | 8.33 nM 0.01% | 100 nM -1.12% | 833.33 nM 2.83% | 10000 nM 1.84%

CNCCCN1c2ccccc2CCc2ccccc21 [desipramine]
inactive: 1 nM -0.7% | 8.33 nM -0.11% | 100 nM -1.22% | 833.33 nM -1.13% | 10000 nM -2.62%

O=c1cc(N2CCOCC2)oc2c1ccc1ccccc12
inactive: 1 nM -1.26% | 8.33 nM 2.98% | 100 nM -0.06% | 833.33 nM 0.08% | 10000 nM -1.32%

COC(=O)Nc1ccc2[nH]cc(CCNC(C)=O)c2c1
inactive: 1 nM -2.08% | 8.33 nM -0.32% | 100 nM -1.52% | 833.33 nM -7.74% | 10000 nM -1.85%

Cc1cc(-c2nc(-c3ccc(OC(F)(F)F)cc3)no2)nn1Cc1ccnc(N2CCN(C3CC3)CC2)c1
inactive: 1 nM 0.33% | 8.33 nM -2.02% | 100 nM -12.6% | 833.33 nM 0.7% | 10000 nM -8.83%

OCCN1CCN(CC/C=C2/c3ccccc3Sc3ccc(C(F)(F)F)cc32)CC1 [flupentixol]
inactive: 1 nM -4.51% | 8.33 nM 0.12% | 100 nM -2.01% | 833.33 nM -0.29% | 10000 nM 0.08%

CC(C)(N)c1nc(-c2ccc(OC(F)(F)F)cc2)c[nH]1
inactive: 1 nM 0.82% | 8.33 nM 0.2% | 100 nM 2.45% | 833.33 nM 1.1% | 10000 nM -2.65%

COc1c2occc2c(OC)c2c(=O)cc(C)oc12 [khellin]
inactive: 1 nM 3.97% | 8.33 nM -0.75% | 100 nM -0.95% | 833.33 nM -3.54% | 10000 nM -0.89%

Cc1cn2c(N)c(Cl)cc(C(=O)NCC3CCN(CC(C)C)CC3)c2n1
inactive: 1 nM 2.35% | 8.33 nM 1.24% | 100 nM 2.96% | 833.33 nM 3.33% | 10000 nM 0.75%

NS(=O)(=O)NCCNc1nonc1/C(=N/O)Nc1ccc(F)c(Br)c1
inactive: 1 nM -1.72% | 8.33 nM -0.99% | 100 nM -3.11% | 833.33 nM 3.1% | 10000 nM -1.01%

C[C@@H]1COCCN1c1cc(=O)n2c(n1)N(Cc1cncc(Cl)c1)[C@H](C(F)(F)F)CC2
active: 10000 nM 44.4%
inactive: 1 nM -2.96% | 8.33 nM 2.22% | 100 nM -0.24% | 833.33 nM 7.24%

CCCCOc1ccc(CC(=O)NO)cc1 [bufexamac]
inactive: 1 nM 0.27% | 8.33 nM -0.68% | 100 nM 0.49% | 833.33 nM 0% | 10000 nM 0.42%

COc1cc(OCc2cccc(-c3ccccc3)c2C)cc(OC)c1CN1CCCC[C@H]1C(=O)O [PD1-PDL-inhibitor-1]
inactive: 1 nM -2.92% | 8.33 nM 1.37% | 100 nM 5.72% | 833.33 nM 0.14% | 10000 nM 0.4%

CC(=O)O[C@H]1C(=O)[C@@]2(C)[C@H]([C@H](OC(=O)c3ccccc3)[C@]3(O)C[C@H](OC(=O)[C@H](O)[C@@H](NC(=O)c4ccccc4)c4ccccc4)C(C)=C1C3(C)C)[C@]1(OC(C)=O)CO[C@@H]1C[C@@H]2O [paclitaxel]
inactive: 1 nM -2.42% | 8.33 nM -0.27% | 100 nM -2.39% | 833.33 nM -4.55% | 10000 nM -2.64%
